{
  "source": "PubChem BioAssay AID1030",
  "about": "(National Center for Advancing Translational Sciences (NCATS), 2008)",
  "note": "The whole screen tested about 220,000 compounds, of which about 16,000 (7.3%) were called active. Inconclusive results (about 25%) are left out. The sample holds actives, similar compounds and a random draw of the others, so the mix is not that of the screen. The call rests on the fitted dose curve; in most records, active means well fitted inhibition curve with a large enough effect (not every such curve was filed as active); inconclusive means small, poorly fitted or top-dose-only effect, or another doubt; inactive means no such curve, though single readings can be large or run the other way. Potency means the concentration at half of the fitted maximal effect.",
  "data": [
    {"target": "Aldehyde dehydrogenase 1A1 (Homo sapiens) (UniProt P00352)", "sequence (P00352 whole entry, looked up)": "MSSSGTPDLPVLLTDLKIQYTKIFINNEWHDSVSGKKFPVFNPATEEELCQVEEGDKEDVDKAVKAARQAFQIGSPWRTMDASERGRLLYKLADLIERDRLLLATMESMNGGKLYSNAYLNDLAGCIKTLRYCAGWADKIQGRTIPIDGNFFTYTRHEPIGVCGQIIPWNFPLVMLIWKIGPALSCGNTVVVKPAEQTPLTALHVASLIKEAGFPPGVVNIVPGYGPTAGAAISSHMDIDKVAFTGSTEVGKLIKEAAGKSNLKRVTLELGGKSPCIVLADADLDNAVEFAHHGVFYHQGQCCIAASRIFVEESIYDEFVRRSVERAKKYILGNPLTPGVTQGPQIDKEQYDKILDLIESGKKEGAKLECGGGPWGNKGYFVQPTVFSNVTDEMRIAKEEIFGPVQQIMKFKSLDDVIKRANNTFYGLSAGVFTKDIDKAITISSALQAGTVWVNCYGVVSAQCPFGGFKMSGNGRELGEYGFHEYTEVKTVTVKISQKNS", "experiment": "qHTS Assay for Inhibitors of Aldehyde Dehydrogenase 1 (ALDH1A1);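 on activity, negative = inhibition: plate controls were no enzyme wells and a reference inhibitor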", "conditions": "Purified ALDH1A1, NADH fluorescence, propionaldehyde substrate; series mostly up to 75.3 µM; activity, negative = inhibition: at the top concentration", "values": [
      {"smiles": "Clc1cc(-c2ccc(/C=N/n3cnnc3)o2)ccc1Br", "activity, negative = inhibition": "9.2% (inactive)"},
      {"smiles": "NC(N)=N/N=C/c1ccc(Cl)c([N+](=O)[O-])c1", "activity, negative = inhibition": "4.87% (inactive)"},
      {"smiles": "COc1ccc(C(=O)NC(=S)Nc2ccccc2N2CCN(S(C)(=O)=O)CC2)cc1OC", "Potency": "0.501 µM (active)"},
      {"smiles": "CCCOC1CCCN(Cc2cn(C)nc2-c2ccccc2F)C1", "note": "(stereo unspecified)", "activity, negative = inhibition": "-2.39% (inactive)"},
      {"smiles": "C=C(C(C)=O)C(O)c1cccs1", "note": "(stereo unspecified)", "activity, negative = inhibition": "-5.62% (inactive)"},
      {"smiles": "COc1ccccc1NC(=O)CSc1nnc(C)n1CC1CCCO1", "note": "(stereo unspecified)", "activity, negative = inhibition": "-9.88% (inactive)"},
      {"smiles": "CC1=NCCN1S(=O)(=O)c1cccc([N+](=O)[O-])c1", "activity, negative = inhibition": "8.77% (inactive)"},
      {"smiles": "CCn1c(O)c(N=NC2=NC(=O)CS2)c2cc(C)ccc21", "Potency": "14.1 µM (active)"},
      {"smiles": "Nc1nc(O)c(CC(=O)O)s1", "activity, negative = inhibition": "3.26% (inactive)"},
      {"smiles": "CCOC(=O)c1sc(=S)n(-c2cccc(OC)c2)c1N", "Potency": "22.4 µM (active)"},
      {"smiles": "COc1cccc(N(CC(=O)N2CCc3ccccc3C2)S(C)(=O)=O)c1", "activity, negative = inhibition": "3.68% (inactive)"},
      {"smiles": "CC1CCCCN1C(=S)NCc1ccccc1", "note": "(stereo unspecified)", "activity, negative = inhibition": "-0.534% (inactive)"},
      {"smiles": "Fc1ccccc1Cn1cnc(NC(=S)NCCc2ccccc2)n1", "activity, negative = inhibition": "0.197% (inactive)"},
      {"smiles": "COc1ccc(N2CCN(C(=O)CSc3nc4cc(OC)c(OC)cc4cc3C#N)CC2)cc1", "Potency": "14.1 µM (active)"},
      {"smiles": "Cc1cc(NC(=O)c2cccc(N3C(=O)CCC3=O)c2)no1", "Potency": "28.2 µM (active)"},
      {"smiles": "Cn1ncc(N2CCN(S(=O)(=O)c3ccc(Br)cc3)CC2)c(Cl)c1=O", "activity, negative = inhibition": "9.36% (inactive)"},
      {"smiles": "CC(=O)NC(Cc1c[nH]c2ccccc12)C(=O)O", "note": "(stereo unspecified)", "activity, negative = inhibition": "9.05% (inactive)"},
      {"smiles": "COc1cccc(C(O)Cc2nc3ccccc3n2C)c1OC", "note": "(stereo unspecified)", "activity, negative = inhibition": "3.05% (inactive)"},
      {"smiles": "CCOC(=O)c1c(NC(C)=O)sc2c(O)c(Br)ccc12", "activity, negative = inhibition": "-12.2% (inactive)"},
      {"smiles": "O=C(CSc1ccccc1F)NC1CCS(=O)(=O)C1", "note": "(stereo unspecified)", "activity, negative = inhibition": "3.62% (inactive)"},
      {"smiles": "CCN(CC)C(=O)Cn1cc(S(=O)(=O)CC(=O)NCc2ccc3c(c2)OCO3)c2ccccc21", "activity, negative = inhibition": "-3.66% (inactive)"},
      {"smiles": "O=C(CN1C(=O)/C(=C\\c2ccccc2F)SC1=S)Nc1nc2ccccc2s1", "activity, negative = inhibition": "-12.3% (inactive)"},
      {"smiles": "CN(C)C(CNC(=O)Cc1ccc([N+](=O)[O-])cc1)c1ccccc1", "note": "(stereo unspecified)", "activity, negative = inhibition": "0.871% (inactive)"},
      {"smiles": "Cn1nnc2cc(C(=O)NCCC3=CCCCC3)ccc21", "activity, negative = inhibition": "-7.74% (inactive)"},
      {"smiles": "COC(=O)c1ccccc1NC(=O)CSc1nnnn1C", "activity, negative = inhibition": "2.76% (inactive)"},
      {"smiles": "CCC(=O)Nc1ccc(Nc2nc(Cl)nc(Nc3ccc(NC(=O)CC)cc3)n2)cc1", "activity, negative = inhibition": "8.66% (inactive)"},
      {"smiles": "COc1cccc(NC(=O)NCc2ccc(F)cc2)c1", "activity, negative = inhibition": "5.85% (inactive)"},
      {"smiles": "O=C1CSC(c2ccccc2)N1c1nc(-c2ccc(Cl)cc2Cl)cs1", "note": "(stereo unspecified)", "activity, negative = inhibition": "5.19% (inactive)"},
      {"smiles": "COc1ccc(N2CC(C)Cn3c2nc2c3c(=O)n(Cc3ccccc3F)c(=O)n2C)c(OC)c1", "note": "(stereo unspecified)", "Potency": "17.8 µM (active)"},
      {"smiles": "Cc1cc(C)cc(NC(=S)NCCCN2CCOCC2)c1", "activity, negative = inhibition": "5.26% (inactive)"},
      {"smiles": "O=C(Nc1ccc(N2CCN(C(=O)c3cccs3)CC2)cc1)c1cccnc1Cl", "activity, negative = inhibition": "0.829% (inactive)"}
    ]}
  ]
}
